5 compounds from PubChem BioAssay (NCATS) can be followed below.

Inconclusive results are not listed. Activity calls are given as the source filed them. Unless noted, the call rests on the fitted dose curve; in most records, active means well fitted curve in either direction with a large enough effect (not every such curve was filed as active); inconclusive means small, poorly fitted or top-dose-only effect, or another doubt; inactive means flat fitted curve, though single readings scatter. A value given as a limit tells only on which side of the number the result lay.

Test [1] in a line: AP1 Signaling Pathway (AID 357). Further: on the % scale 0 is the no-effect control and ±100 the full control effect. A digest of the protocol: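 AP-1-bla ME-180 cells with beta-lactamase reporter under AP-1 response element, stimulated with EC50 EGF; compounds titrated, 5 hours at 37 degrees Celsius. CCF4 read at 460/530 nm ratio; positive and negative modulators judged by AC50.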
In test [2] the target is Cytochrome P450 1A2 (Homo sapiens) (UniProt P05177). Put plainly: p450-cyp1a2 (AID 410; calls by dose curve;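 further: -100% = full effect of reference inhibitor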). The method in brief: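 Read-out is luminescence from luciferin produced by CYP1A2 demethylation of Luciferin-ME (100uM, at Km). Detection reagent stopped the 60 min NADPH-dependent reaction; signals were normalized to 57 uM furafylline.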
Chain of Cytochrome P450 1A2 (Homo sapiens) (P05177 whole entry, looked up): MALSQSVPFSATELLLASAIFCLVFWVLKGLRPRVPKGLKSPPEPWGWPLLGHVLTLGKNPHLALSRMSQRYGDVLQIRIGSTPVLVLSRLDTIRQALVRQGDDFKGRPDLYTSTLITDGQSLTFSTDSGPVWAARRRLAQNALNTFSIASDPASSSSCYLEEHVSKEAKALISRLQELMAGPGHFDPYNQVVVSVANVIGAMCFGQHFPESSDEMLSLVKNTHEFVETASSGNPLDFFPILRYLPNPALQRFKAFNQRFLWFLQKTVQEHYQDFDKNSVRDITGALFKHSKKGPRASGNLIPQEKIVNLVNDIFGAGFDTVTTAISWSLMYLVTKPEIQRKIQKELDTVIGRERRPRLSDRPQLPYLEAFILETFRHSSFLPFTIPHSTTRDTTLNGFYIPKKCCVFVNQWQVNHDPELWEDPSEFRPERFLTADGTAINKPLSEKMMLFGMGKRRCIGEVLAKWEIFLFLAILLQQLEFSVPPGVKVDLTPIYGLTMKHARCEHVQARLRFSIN
Test [3] in a line: Stat Signaling Pathway (AID 446).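 Further: ME-180 cervical cancer cells given 40 pM IL-6 alongside compound; SIE-controlled beta-lactamase reporter measured as 460/530 nm FRET emission ratio; on the % scale 0 is the no-effect control and ±100 the full control effect.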 The method in brief:
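FRET read-out (405 nm excitation, 460/530 nm emission) of a beta-lactamase reporter under a STAT-inducible element in ME-180 cervical carcinoma cells. Cells with compound receive 40 pM IL-6 for 5 h. Values are normalised to AC90 stimulation and AC90 JAK-inhibitor controls.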

Test [4] addresses Glucocorticoid receptor (Homo sapiens) (UniProt P04150). Put plainly: GR-EFC Redistribution (AID 451; calls by dose curve; further: potency means the concentration at half of the fitted maximal effect). Particulars: CHO-K1 GR-EFC translocation, beta-gal luminescence, 2 h. The method in brief: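 CHO-K1 cells expressing nuclear EA and GR-ED fragments of b-gal; compounds titrated up to 46 uM final, 2 h at 37 C. GR nuclear translocation read as complemented b-gal luminescence after 1 h RT detection.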

The target in test [5] is Mitogen-activated protein kinase 10 (Mus musculus) (UniProt Q61831). Briefly: JNK3 AlphaScreen Assay (AID 530).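 Further: kinase came from lysate of stimulated human HepG2 cells; signal reports phosphorylation of biotinylated GST-cJun 1-79 at Ser73 with 10 µM ATP; on the % scale 0 is the no-effect control and ±100 the full control effect.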 The method in brief: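 HepG2 lysate (IL-1b/TNFa pre-activated) + biotin-GST-cJun 1-79 + anti-pSer73 cJun; cpd titration, 15 min RT; ATP 10 uM start; Tris pH 7.6, MgCl2, DTT, vanadate; beads in EDTA buffer; AlphaScreen.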
For orientation: In Alpha technology, singlet oxygen from a donor bead excites a nearby acceptor bead.

Test [6] deals with 3',5'-cyclic-AMP phosphodiesterase 4B (Homo sapiens) (UniProt Q07343). Briefly: qHTS Assay for Inhibitors of PDE-IV (AID 607; active means well fitted activation curve with a large enough effect in the main read-out, with a control signal flat, not every such curve was filed as active; further: % of control where 0% means no effect). The method in brief:
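Cell-based read-out of cAMP via a modified cyclic nucleotide-gated channel and membrane potential dye (535/590 nm) in HEK293 cells expressing PDE4 endogenously. Compounds tested up to 22.9 uM final; 100 uM RO 20-1724 reference.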
On the technique in general: Quantitative high-throughput screening tests each substance at several concentrations.

Test [7] concerns the target Cytochrome P450 3A4 (Homo sapiens) (UniProt P08684). Put plainly: qHTS Assay for Activators of Cytochrome P450 3A4 (AID 885; active means well fitted curve in the direction sought with a large enough effect; an effect the other way counts as inactive or inconclusive; further: nearly all actives have a fitted effect of over 65% in size; further: potency means the concentration at half of the fitted maximal effect). The method in brief:
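Luminescent readout of luciferin formed from 25 uM Luciferin-PPXE (KM level) by 20 nM CYP3A4 in 200 mM KPO4, with 60 min NADPH-driven reaction at room temperature after 10 min compound exposure. Ketoconazole (57 uM) defined 100% inhibition.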

Test [8] in a line: qHTS Assay for Lipid Storage Modulators (AID 1519; calls by dose curve). The following applies: Drosophila S3 cells, BODIPY lipid droplet/cell ratio, laser cytometry, cells loaded with oleic acid. The method in brief: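 Cells seeded at 5,000 per well were treated with compounds over a concentration series and loaded with oleic acid (400 uM, as added). Lipid droplet fluorescence (488 nm excitation, 500-530 nm channel) was read by laser-scanning cytometry and normalized to 20 uM Triacsin C.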

Test [9] in a line: NFAT Signaling Pathway (AID 444).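 Further: carbachol stimulus at about its EC50 of 1 µM final; on the % scale 0 is the no-effect control and ±100 the full control effect.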 The following applies: Jurkat NFAT-bla M1, carbachol, beta-lactamase ratio, 5 h; at 17.2 µM (top of the series). The method in brief: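 Jurkat cells with NFAT-driven β-lactamase reporter and co-expressed M1 receptor, stimulated with carbachol (final 1 uM, ~EC50), compound titration, 5 h at 37 °C. CCF4 loaded 1 h at RT; 460/530 nm ratio gave %activity and AC50.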

In test [10] the target is Glucocorticoid receptor (Homo sapiens) (UniProt P04150). Put plainly: GR-GFP Redistribution (AID 450;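 active means compounds whose dose series gives a full or clear partial fitted curve of increased nuclear translocation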; further: potency means the concentration at half of the fitted maximal effect). Particulars: U2OS GR-GFP nuclear translocation, laser cytometry, 2 h.
Chain of Glucocorticoid receptor (Homo sapiens) (P04150 whole entry, looked up, the tested form may be a part): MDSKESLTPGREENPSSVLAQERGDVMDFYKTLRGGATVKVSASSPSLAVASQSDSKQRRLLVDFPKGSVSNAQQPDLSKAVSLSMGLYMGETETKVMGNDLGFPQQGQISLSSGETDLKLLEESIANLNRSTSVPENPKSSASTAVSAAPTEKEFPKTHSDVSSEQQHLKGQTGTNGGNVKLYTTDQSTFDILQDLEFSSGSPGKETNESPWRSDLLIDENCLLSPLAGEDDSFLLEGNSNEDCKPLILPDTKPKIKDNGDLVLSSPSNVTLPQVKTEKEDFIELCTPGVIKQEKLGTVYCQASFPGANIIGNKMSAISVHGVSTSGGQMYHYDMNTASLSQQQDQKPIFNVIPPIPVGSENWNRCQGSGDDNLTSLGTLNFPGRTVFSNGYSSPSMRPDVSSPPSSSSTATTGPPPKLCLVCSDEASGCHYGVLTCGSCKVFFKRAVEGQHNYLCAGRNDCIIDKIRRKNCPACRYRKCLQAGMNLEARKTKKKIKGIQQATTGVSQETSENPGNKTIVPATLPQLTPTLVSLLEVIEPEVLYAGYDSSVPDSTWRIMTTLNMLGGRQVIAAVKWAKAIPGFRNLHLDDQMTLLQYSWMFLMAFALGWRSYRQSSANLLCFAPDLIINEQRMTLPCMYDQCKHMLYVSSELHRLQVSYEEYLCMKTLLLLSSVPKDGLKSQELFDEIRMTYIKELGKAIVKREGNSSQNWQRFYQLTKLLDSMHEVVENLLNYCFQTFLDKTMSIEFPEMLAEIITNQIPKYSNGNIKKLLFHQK
Test [11] addresses Ubiquitin carboxyl-terminal hydrolase 1 (Homo sapiens) (UniProt O94782). Briefly: Inhibitors of USP1/UAF1: Pilot qHTS (AID 504865; active means well fitted curve in the direction sought with a large enough effect; an effect the other way counts as inactive or inconclusive;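 further: rhodamine fluorescence freed from ubiquitin-rhodamine substrate followed over time; top concentration of the series differs between compounds; on the % scale 0 is the no-effect control and ±100 the full control effect; nearly all actives have a fitted effect of over 35% in size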). A digest of the protocol: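 In 50mM HEPES pH 7.8 containing 0.5mM EDTA, 1mM TCEP, 0.1 mg/ml BSA and 0.01% Tween-20, 1nM USP1/UAF1 is exposed to compound for 15 min, then Ub-Rho (150nM final) is added and fluorescence is read over time.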
The target in test [12] is ATP-dependent 6-phosphofructokinase (Trypanosoma brucei brucei) (UniProt O15648). Briefly: qHTS Assay to Find Inhibitors of T. brucei phosphofructokinase: hit validation (AID 492961; active means well fitted curve in the direction sought with a large enough effect; an effect the other way counts as inactive or inconclusive; further: on the % scale 0 is the no-effect control and ±100 the full control effect). A digest of the protocol: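 Luminescence from ADP-Glo reports ADP generated as T. brucei PFK (1.25 nM) phosphorylates 0.5 mM fructose-6-phosphate using 0.1 mM ATP. Reactions ran 45 min at room temperature, pH 8.0.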
Chain of ATP-dependent 6-phosphofructokinase (Trypanosoma brucei brucei) (O15648 whole entry, looked up): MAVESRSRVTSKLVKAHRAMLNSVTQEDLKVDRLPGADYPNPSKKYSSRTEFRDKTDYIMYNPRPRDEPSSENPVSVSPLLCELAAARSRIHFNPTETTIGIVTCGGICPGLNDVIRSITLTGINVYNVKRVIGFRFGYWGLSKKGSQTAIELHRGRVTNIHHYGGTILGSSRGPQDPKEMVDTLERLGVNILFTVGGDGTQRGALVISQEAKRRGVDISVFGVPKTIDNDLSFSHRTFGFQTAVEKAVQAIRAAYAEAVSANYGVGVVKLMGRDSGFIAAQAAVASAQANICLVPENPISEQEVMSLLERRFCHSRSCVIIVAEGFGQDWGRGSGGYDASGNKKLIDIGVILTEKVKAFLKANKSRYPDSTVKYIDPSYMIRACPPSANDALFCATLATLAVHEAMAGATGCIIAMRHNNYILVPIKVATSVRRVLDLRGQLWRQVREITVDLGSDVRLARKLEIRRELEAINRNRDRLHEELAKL

The target of test [13] is Luciferin 4-monooxygenase (Photinus pyralis) (UniProt P08659). Put plainly: Biochemical firefly luciferase enzyme assay for NPC (AID 624030; active means well fitted curve in the direction sought with a large enough effect; an effect the other way counts as inactive or inconclusive;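 further: purified P. pyralis luciferase at 10 nM with luciferin and ATP substrate; 0% = DMSO and -100% = full luciferase inhibition by PTC124 control; nearly all actives have a fitted effect of over 70% in size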). The method in brief: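 Purified P. pyralis luciferase at 10 nM in 50 mM Tris Acetate (final), luminescence read within 5 minutes of enzyme addition to compounds. Activity normalised to PTC124 versus DMSO; concentration-response curves classed by r2, magnitude and activity.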
Chain of Luciferin 4-monooxygenase (Photinus pyralis) (P08659 whole entry, looked up): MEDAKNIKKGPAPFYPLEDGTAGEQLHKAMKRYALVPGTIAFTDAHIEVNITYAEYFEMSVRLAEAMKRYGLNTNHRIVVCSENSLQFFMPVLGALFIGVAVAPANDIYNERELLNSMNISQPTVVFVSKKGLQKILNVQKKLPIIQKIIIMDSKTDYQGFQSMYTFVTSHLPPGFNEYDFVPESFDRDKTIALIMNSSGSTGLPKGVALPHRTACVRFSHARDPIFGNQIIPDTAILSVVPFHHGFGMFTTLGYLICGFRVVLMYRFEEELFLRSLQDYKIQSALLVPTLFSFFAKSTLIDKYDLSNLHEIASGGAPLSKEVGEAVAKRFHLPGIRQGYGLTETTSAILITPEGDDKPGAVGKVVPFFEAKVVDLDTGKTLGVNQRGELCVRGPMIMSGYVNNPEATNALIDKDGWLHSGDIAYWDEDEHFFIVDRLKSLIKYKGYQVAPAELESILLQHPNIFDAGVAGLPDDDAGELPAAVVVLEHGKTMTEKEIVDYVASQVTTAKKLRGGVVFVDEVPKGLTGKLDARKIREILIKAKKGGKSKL

Test [14] in a line: S16 Schwann cell PMP22 intronic element firefly luciferase assay (AID 624032; active means well fitted curve in the direction sought with a large enough effect; an effect the other way counts as inactive or inconclusive;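 further: plate controls were DMSO for no effect and PTC124 positive control mean for full effect; nearly all actives have a fitted effect of over 30% in size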). A digest of the protocol: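 Rat S16 Schwann cells stably carrying firefly luciferase driven by a PMP22 intronic element, in 10% FBS, treated 24 h at 37 C. ONE-Glo luminescence normalized to PTC124 control and DMSO (0%); curves classed by r2, magnitude and activity.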
The nature of test [15]: qHTS profiling for inhibitors of Plasmodium falciparum proliferation (AID 504749; active means well fitted curve in the direction sought with a large enough effect; an effect the other way counts as inactive or inconclusive;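 further: 0% = DMSO vehicle and full inhibition = artemisinin control; nearly all actives have a fitted effect of over 60% in size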). Particulars: P. falciparum in erythrocytes, SYBR Green DNA, 72 h, at 12.8 µM (top of the series). The method in brief: (§1)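 SYBR Green fluorescence (ex 485 nm, em 535 nm) reports parasite DNA after 72 h compound exposure of infected red cells at 0.3% parasitemia, 2.5% hematocrit; signal normalized to 0.29 uM artemisinin and vehicle wells.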

The next test has as its system C2A. Described as above. Particulars: P. falciparum in erythrocytes, SYBR Green DNA, 72 h; series mostly up to 28.7 µM. The method in brief: as §1
The next test relates to CP192. Described as above. The following applies: P. falciparum in erythrocytes, SYBR Green DNA, 72 h; series mostly up to 28.7 µM. A digest of the protocol:
as §1

Another test has as its system CP262. The description is as above. The following applies: P. falciparum in erythrocytes, SYBR Green DNA, 72 h; series mostly up to 28.7 µM. A digest of the protocol: as §1
For another test, the system named is CP286. The test is described as above. The following applies: P. falciparum in erythrocytes, SYBR Green DNA, 72 h; series mostly up to 28.7 µM. The method in brief: as §1
The next test has as its system FAB9. The test is described as above. The following applies: P. falciparum in erythrocytes, SYBR Green DNA, 72 h; series mostly up to 28.7 µM. A digest of the protocol: as §1
The mark [16] stands for this setting: measured here: cell count channel max response.
Where [17] appears, read: measured here: lipid channel max response.

Chain of 3',5'-cyclic-AMP phosphodiesterase 4B (Homo sapiens) (Q07343 whole entry, looked up): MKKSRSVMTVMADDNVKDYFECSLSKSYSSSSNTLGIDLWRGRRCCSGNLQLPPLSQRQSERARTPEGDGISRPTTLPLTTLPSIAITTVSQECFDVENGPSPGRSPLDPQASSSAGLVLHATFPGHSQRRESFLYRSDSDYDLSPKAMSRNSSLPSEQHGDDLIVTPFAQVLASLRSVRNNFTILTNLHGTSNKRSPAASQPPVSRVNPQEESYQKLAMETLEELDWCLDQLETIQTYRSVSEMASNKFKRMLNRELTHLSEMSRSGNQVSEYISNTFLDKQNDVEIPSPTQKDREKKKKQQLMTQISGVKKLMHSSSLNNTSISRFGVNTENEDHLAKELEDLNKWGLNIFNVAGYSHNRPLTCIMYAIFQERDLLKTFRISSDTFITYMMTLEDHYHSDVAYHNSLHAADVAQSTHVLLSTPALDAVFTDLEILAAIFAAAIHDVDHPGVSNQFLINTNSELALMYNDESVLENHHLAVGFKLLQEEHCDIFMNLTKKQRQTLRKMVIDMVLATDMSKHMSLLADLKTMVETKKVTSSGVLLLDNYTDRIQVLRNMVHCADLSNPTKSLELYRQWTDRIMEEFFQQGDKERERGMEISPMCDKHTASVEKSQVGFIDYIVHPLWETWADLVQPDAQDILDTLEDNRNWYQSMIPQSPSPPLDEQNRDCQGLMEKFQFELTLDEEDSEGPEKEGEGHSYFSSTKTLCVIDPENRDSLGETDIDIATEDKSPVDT
Chain of Ubiquitin carboxyl-terminal hydrolase 1 (Homo sapiens) (O94782 whole entry, looked up): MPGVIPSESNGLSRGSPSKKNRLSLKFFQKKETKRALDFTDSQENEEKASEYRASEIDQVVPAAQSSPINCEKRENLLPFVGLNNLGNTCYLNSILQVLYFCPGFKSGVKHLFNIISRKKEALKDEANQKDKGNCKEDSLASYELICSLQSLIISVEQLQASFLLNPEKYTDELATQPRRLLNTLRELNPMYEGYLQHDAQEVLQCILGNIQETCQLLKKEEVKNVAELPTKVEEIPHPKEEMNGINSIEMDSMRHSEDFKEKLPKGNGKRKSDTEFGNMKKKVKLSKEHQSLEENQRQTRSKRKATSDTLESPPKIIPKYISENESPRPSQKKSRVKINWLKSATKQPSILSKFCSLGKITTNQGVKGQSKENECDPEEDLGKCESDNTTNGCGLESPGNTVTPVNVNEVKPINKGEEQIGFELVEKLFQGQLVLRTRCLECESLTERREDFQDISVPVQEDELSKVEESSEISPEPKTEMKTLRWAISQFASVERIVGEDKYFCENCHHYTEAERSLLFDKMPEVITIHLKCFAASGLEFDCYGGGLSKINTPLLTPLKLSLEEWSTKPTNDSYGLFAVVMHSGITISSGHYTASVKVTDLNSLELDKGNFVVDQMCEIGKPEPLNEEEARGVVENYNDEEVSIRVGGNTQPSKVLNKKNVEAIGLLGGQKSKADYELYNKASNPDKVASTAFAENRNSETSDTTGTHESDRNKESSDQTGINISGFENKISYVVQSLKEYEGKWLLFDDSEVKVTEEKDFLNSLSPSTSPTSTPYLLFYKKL
Chain of Cytochrome P450 3A4 (Homo sapiens) (P08684 whole entry, looked up): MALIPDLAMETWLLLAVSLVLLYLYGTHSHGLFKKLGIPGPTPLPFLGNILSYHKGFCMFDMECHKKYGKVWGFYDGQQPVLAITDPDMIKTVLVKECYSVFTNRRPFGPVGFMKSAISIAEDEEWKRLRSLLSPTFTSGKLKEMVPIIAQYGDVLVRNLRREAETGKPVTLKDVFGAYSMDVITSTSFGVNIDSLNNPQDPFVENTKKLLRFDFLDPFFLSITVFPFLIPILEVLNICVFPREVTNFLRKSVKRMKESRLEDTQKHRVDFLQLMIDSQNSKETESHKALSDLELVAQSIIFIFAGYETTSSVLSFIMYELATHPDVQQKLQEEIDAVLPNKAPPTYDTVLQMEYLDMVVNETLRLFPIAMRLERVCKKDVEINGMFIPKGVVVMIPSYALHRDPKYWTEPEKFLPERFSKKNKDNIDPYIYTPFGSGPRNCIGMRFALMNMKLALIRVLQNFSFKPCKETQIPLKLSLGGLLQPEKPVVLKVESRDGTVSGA

Turning to `N#Cc1ccc(CN2CCC3(CC2)CCN(C(=O)Oc2ccccc2)CC3)cc1`, the result in test [1], in [3] and in [5] was inactive. Also, the Potency result in [2] and in test [6] was “inactive” throughout. The results for the Potency in [4] and in [7] were > 46 µM (inactive) and 15.8 µM (active), respectively. The activity change, negative = inhibition in [8] (at 57.5 µM (top of the series)) was 0.91% (inactive). Moreover, the max response is -4.88% in test [8] (setting [16]) and -1.78% in [8] (setting [17]).

As for `CN1CCC2=C[C@H](O)[C@@H]3OC(=O)c4cc5c(cc4[C@H]3[C@H]21)OCO5`, the compound was classed as inactive in [1], in test [3] and in test [5]. Also, the activity change, negative = inhibition in test [9] was -12.8% (inactive); in [8] (at 25.7 µM (top of the series)), 0.357% (inactive). For the same compound, the Potency in test [10] and in [4] was > 20.6 µM (inactive) in each case. For the same compound, the Potency result in test [6] and in test [11] was “inactive” in each case. The max response in test [8] (setting [16]) was -2.84%; in test [8] (setting [17]), -1.93%.

Consider `CC(C)(C)NC[C@H](O)c1cc(Cl)c(N)c(Cl)c1`, for which the call in [1], in test [3] and in [5] was inactive. The activity change, negative = inhibition in [9] was -7.65% (inactive); in test [8] (at 25.7 µM (top of the series)), -0.0671% (inactive). The figures for the max response in [8] (setting [16]) and in test [8] (setting [17]) were 1.84% and 2.72%, respectively. The Potency result in [11] was “inactive”.

Regarding `CCN[C@]1(c2cccs2)CCCCC1=O`, the compound was called inactive in test [1], in test [3] and in test [5]. The activity change, negative = inhibition in test [9] is -19.9% (inactive); in test [8] (at 25.7 µM (top of the series)), 0.601% (inactive). In addition, the Potency in [10] and in [4] was > 20.6 µM (inactive) in each case. Moreover, the Potency entry (in [6]; in [12]; in test [13]; in test [14]; in the test on C2A; in the test with CP192) was “inactive” in each case. For the same compound, the Potency result in the test with CP262, in the test with CP286 and in the test with FAB9 was “inactive” each time. Also, the max response is -13.4% in test [8] (setting [16]) and -12.8% in test [8] (setting [17]). For the same compound, the activity, negative = inhibition in [15] (parasite line A) was -1.5% (inactive); in test [15] (parasite line B) it was -1.41% (inactive).

As to `CNC(=O)N(C)c1nnc(C(C)(C)C)s1`, the compound was called inactive in test [1] and in test [3]. The activity change, negative = inhibition in test [9] is -5.4% (inactive); in [8] (at 57.5 µM (top of the series)), 6.39% (inactive). Further, in test [7], the Potency entry was “inactive”. The max response in [8] (setting [16]) was determined as 16.4%; in [8] (setting [17]), 25.2%.
